KB-V1 cytotox: qHTS assay for MDR1-selective chemotherapeutics: Primary screen using the drug-selected MDR subline cells KB-V1 | Potency, µM (doses to about 46.1 µM), actives largely listed as cytotoxic | AID 1347076, 2019 | KB-V1 MDR cells viability, CellTiter-Glo, 72 h | actives 3.4% (n = 400,000); further: potency means the concentration at half of the fitted maximal effect; nearly all actives have a fitted effect of over 60% in size
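Luminescent ATP read-out (CellTiter-Glo, 10 min) measures survival of drug-selected KB-V1 MDR cells after 72 h, 37 degrees C compound exposure. Medium: phenol-red-free DMEM, 10% FBS. Values from fitted concentration-response curves.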
KB-3-1 tox: qHTS assay for MDR1-selective chemotherapeutics: Primary screen using the parental adenocarcinoma cell KB-3-1; actives 1.4% (n = 400,000); KB-3-1 viability, CellTiter-Glo ATP luminescence, 72 h; Potency, µM (series often up to 46.1 µM), hits mostly cytotoxic; AID 1347075, 2019; further: potency means the concentration at half of the fitted maximal effect; nearly all actives have a fitted effect of over 60% in size
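KB-3-1 cells, DMEM (no phenol red) + 10% FBS; compound by pin transfer, 72 h, 37 °C. Readout: CellTiter-Glo luminescence after 10 min. Data normalized, curve-fitted.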
PI4K2A block: qHTS for small molecular inhibitors of PI4K2A | Phosphatidylinositol 4-kinase type 2-alpha (Homo sapiens), Q9BTU6 | purified PI4K2A, ADP-Glo luminescence, 1 h; hits give low values | activity change, negative = inhibition, % at 76.9 µM | actives 0.13% (n = 420,000) | AID 1346378, 2018; in the data active means activity change below about -50%; inconclusive means mostly about -30% to -49%;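 further: -100% = wells without enzyme as full effect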
Target sequence (Q9BTU6 whole entry, looked up): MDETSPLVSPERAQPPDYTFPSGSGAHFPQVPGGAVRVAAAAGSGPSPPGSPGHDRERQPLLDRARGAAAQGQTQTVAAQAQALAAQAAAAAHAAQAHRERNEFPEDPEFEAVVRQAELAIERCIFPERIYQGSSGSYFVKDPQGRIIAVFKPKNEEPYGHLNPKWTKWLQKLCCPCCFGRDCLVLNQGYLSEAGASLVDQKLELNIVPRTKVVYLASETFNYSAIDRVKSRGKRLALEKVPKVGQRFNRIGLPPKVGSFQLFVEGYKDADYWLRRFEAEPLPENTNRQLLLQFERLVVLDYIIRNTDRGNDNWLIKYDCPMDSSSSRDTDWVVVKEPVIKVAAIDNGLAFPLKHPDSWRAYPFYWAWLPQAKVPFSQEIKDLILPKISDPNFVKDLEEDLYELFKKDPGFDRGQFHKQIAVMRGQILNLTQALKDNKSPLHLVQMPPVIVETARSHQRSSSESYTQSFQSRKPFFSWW
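PI4K2A activity was measured by ADP-Glo luminescence: enzyme (4 ug/mL stock) and phosphatidylinositol (1.2 mM stock) in Tris pH 7.5/MgCl2/EGTA/Triton X-100 buffer were reacted with ATP (300 microM stock) for one hour at ambient temperature.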
A549 tox: Nrf2 qHTS screen for inhibitors: counterscreen for cytotoxicity; A549 ARE-Fluc cells, CellTiter-Fluor viability, 18-24 h; Potency, µM (series often up to 46 µM), for the others: at the highest dose activity change, negative = cytotoxicity, usual class: inhibitors; actives 0.16% (n = 390,000); AID 504648, 2011; further: potency means the concentration at half of the fitted maximal effect
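A549 ARE_Fluc cells in 5% FBS OPTI-MEM were exposed to compounds in concentration-response for 18-24 h at 37 deg C. Viability was read by CellTiter-Fluor fluorescence (Ex 405/Em 525) after 30 min, before the luciferase read.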
Giardia killer: Small Molecules that selectively kill Giardia lamblia: qHTS; Giardia lamblia trophozoite viability; activity change, % at 7.66 µM, hits read low; actives 0.15% (n = 340,000); AID 540267, 2011; in the data active means activity change below about -80%; inconclusive means between about -30% and that limit;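 further: parasites exposed to compound for two days anaerobically before the ATP read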
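Giardia trophozoites, 100 cells per well, were exposed to compounds for 48 hrs at 37 deg C under anaerobic conditions; viability was then read as ATP content by bioluminescence after 15-30 min at room temperature.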
Nrf2 inh: Nrf2 qHTS screen for inhibitors; Potency, µM (top dose mostly 46 µM), for inactives: at the highest dose activity change, negative = inhibition, usual class: inhibitors; actives 2.1% (n = 360,000); A549 ARE-Fluc reporter, luciferase luminescence, 18-24 h; AID 504444, 2011; further: potency means the concentration at half of the fitted maximal effect; nearly all actives have a fitted effect of over 60% in size
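Concentration-response testing used A549 ARE_Fluc cells at 5000 cells/well. Following an 18-24 h compound incubation, viability was read by fluorescence (Ex 405/Em 525) and luciferase output by luminescence.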
Starred values were filed as active, the others as inactive; i = inactive; u = inconclusive; x = no result shown. Only some compounds are listed: those with a hit (about 5.7% of all), similar ones and a draw of the others. Unless noted, the call rests on the fitted dose curve; in most records, active means well fitted curve in the direction sought with a large enough effect; inconclusive means small, poorly fitted or top-dose-only effect, or another doubt; inactive means no such curve, though single readings can be large; an effect the other way counts as inactive or inconclusive. Unless noted, on the % scale 0 is the no-effect control and ±100 the full control effect.

SMILES | KB-V1 cytotox | KB-3-1 tox | PI4K2A block | A549 tox | Giardia killer | Nrf2 inh
CCOc1ccc(NC(=O)C(=O)NCC(c2cccnc2)N2CCc3ccccc32)cc1 (stereo not given) | 18.4µM* | u | -3.4 | -4.8% | x | u
COc1ccccc1CNC(=O)C(=O)NCC(c1cccnc1)N1CCN(c2ccc(F)cc2)CC1 (stereo not given) | i | i | -1.2 | u | x | 20.6µM*
CCc1ccccc1NC(=O)Cn1c(C(=O)OC)cc2oc(C)cc21 | i | i | -0.9 | -8.1% | x | -12.9%
Cc1ccc(NC(=O)N2CCN(C(=O)c3nsc4ccccc34)CC2)cc1C | i | i | 2.4 | 1.0% | x | x
Cc1cc(C)cc(NS(=O)(=O)c2ccc(NC(=S)NC(=O)c3ccc(Br)o3)cc2)c1 | 18.4µM* | u | -0.9 | -8.0% | 2.6 | x
CCc1cccc(CC)c1NC(=O)C(Cc1ccccc1)NS(=O)(=O)c1cccc2nsnc12 (stereo not given) | u | i | -1.8 | 0.4% | x | 7.5%
CCOc1ccccc1NC(=O)N(C)CCc1c(C)nn(CC)c1C | i | i | 5.4 | 0.7% | x | x
Cc1ccccc1OCC(=O)NCC(=O)OCC(=O)c1ccc(F)cc1 | i | i | x | -0.3% | 10.8 | -20.4%
Cc1[nH]n(-c2ccccc2)c(=O)c1C(c1ccccc1C(=O)O)c1c(C)[nH]n(-c2ccccc2)c1=O | i | i | 1.7 | -4.3% | -5.9 | 0.9%
O=S(=O)(c1ccc2oc3ccccc3c2c1)N1CCOCC1 | 16.4µM* | i | 0.2 | -1.0% | 1.0 | -8.8%
CCC(=NCCc1c(C)[nH]c2ccc(OC(F)(F)F)cc12)C1=C(O)CC(c2ccccc2)CC1=O (stereo not given) | 2.91µM* | 4.11µM* | -0.4 | u | -8.6 | 20.6µM*
Cc1nc2ccccc2cc1OCc1ccc(Cl)cc1 | 1.84µM* | 2.59µM* | 2.0 | -1.4% | -4.3 | u
C=C1C=C(C)n2ncc(C(=O)Nc3cccc(C(=O)Nc4cccc(C(F)(F)F)c4)c3)c2N1 | i | u | x | x | x | x
CC(C)(C)OC(=O)N1CCC(c2nnc(SCc3ccccc3F)o2)CC1 | u | i | 0.3 | u | x | 20.6µM*
COc1ccc(-c2cn3cc(C)ccc3n2)cc1OC | 6.51µM* | i | -4.0 | 1.7% | u | u
CC1CN(CCOc2ccccc2-c2ccccc2)CC(C)O1 (stereo not given) | 20.6µM* | u | 4.8 | 8.6% | -16.8 | 1.4%
COc1ccc(N2CCN(C(c3ccccc3)c3sc4nc(-c5ccco5)nn4c3O)CC2)cc1 (stereo not given) | x | x | 80.2 | 1.1% | x | x
CC[C@@]1(O)C(=O)OCc2c1cc1n(c2=O)Cc2cc3c(CN(C)C)c(O)ccc3nc2-1 | u | u | 2.7 | u | -7.8 | 2.31µM*
Cc1ccc(Nc2nnc(-c3ccc(C)c(S(=O)(=O)N4CCOCC4)c3)c3ccccc23)c(C)c1 | x | x | 0.1 | 6.4% | x | 8.8%
COc1cccc(NC(=O)Cn2cnc3c(nc4n3CCCCC4)c2=O)c1 | i | i | 3.1 | 1.4% | x | -17.1%
CCOc1ccc2nc(C)cc(Nc3cccc([N+](=O)[O-])c3)c2c1 | 14.6µM* | i | -2.4 | -20.8% | 16.1 | -3.3%
COc1ccc2[nH]c(=O)c(CN(C(=O)NC3CCCCC3)C3CCCCC3)cc2c1 | 10.3µM* | u | 0.7 | 0.5% | 25.4 | -23.4%
C#CCN1C(=O)C(O)(CC(=O)c2ccc(OC)c(OC)c2)c2cc(Br)ccc21 (stereo not given) | x | x | -4.6 | 4.5% | x | 2.0%
CCOC(=O)C1CCCN(C(=O)c2cc(COc3ccc(C)nc3)on2)C1 (stereo not given) | 16.4µM* | i | -0.8 | -0.8% | -13.8 | -26.0%
CCOCCC(=O)Nc1ccc2c(c1)c(=O)n(C)n2CC=C(C)C | i | 3.66µM* | 6.1 | x | x | x
O=C(OCC#CCSc1nnc(-c2cccc(F)c2)o1)c1ccc(F)cc1 | x | x | -4.8 | 1.7% | x | 2.6%

High-throughput results as filed in PubChem.
